40 compounds from PubChem BioAssay (Tox21) can be followed below.

The structures appear in SMILES notation. Where “and” joins values, the source holds several entries; their conditions need not be identical. Equal entries are not always repeated. Records with an inconclusive call do not appear. Entries that show only a call come without a potency. A number with no mark means an inactive call. Calls of active or inactive are those of the source. Calls follow the shape of the dose curve; as a rule, active = well fitted cell-killing curve with a large enough effect in the repeat runs; inconclusive = weak or mixed curves, or effect the other way; inactive = no such curve, though single readings can be large or run the other way.
Potency is read from the fitted curve at half-maximal effect.

This assay in a line: qHTS assay to identify small molecule antagonists of the thyroid receptor (TR) signaling pathway - cell viability counter screen (AID 743064). Also: nearly all actives have a fitted effect of over 50% in size. As to conditions: GH3.TRE-Luc viability, CellTiter-Fluor, 24 h; series mostly up to 70.3 µM; activity change, negative = cytotoxic: at the top concentration. The source says:
National Center for Advancing Translational Sciences [NCATS]
NIH Chemical Genomics Center [NCGC]
U.S. Environmental Protection Agency [EPA]
National Institutes of Environmental Health Sciences [NIEHS]
National Toxicology Program [NTP]
U.S. Food and Drug Administration [FDA]
Thyroid receptor (TR), a nuclear hormone receptor, plays an important role in development, proliferation, differentiation, metabolism, brain function, and cardiovascular system. […] To profile the Tox21 10K compound library in TR signaling, a cell-based GH3-TRE-Luc assay (GH3.TRE-Luc cell line, developed by the laboratory of Dr. Albertinka J. Murk, Wageningen University) was used to measure the inhibition of TR. GH3 (rat pituitary tumor) cells stably expressing a TR activity sensor consisting of two TR response elements and a luciferase reporter gene. The cytotoxicity of the Tox21 compound library against the GH3.TRE-Luc cell line was tested in parallel by measuring the cell viability using CellTiter-Fluor assay (Promega, Madison, WI) in the same wells.
Tox21 Assay Protocol Summary:
GH3.TRE-Luc cells were dispensed at 1500 cells/4 uL/well into 1536-well white solid bottom plates using a Multidrop Combi dispenser (Thermo Fisher Scientific Inc., Waltham, MA). After the assay plates were incubated at 37 C for 4 hours, 23 nL of library compound or DMSO controls was transferred to the assay plates by a pintool station (Kalypsys, San Diego, CA), followed by addition of 1 ul of T3 (1 nM, final concentration in the wells) to stimulate TR transactivation. The assay plates were incubated at 37 C for 23.5 h, and then 1 uL of CellTiter-Fluor reagent (Promega, Madision, WI) of measuring cytotoxicity was added to each well using a Bioraptr Flying Reagent Dispenser (FRD) workstation (Beckman Coulter, Indianapolis, IN, USA). The plates were incubated at 37C and 5% CO2 for additional 30 min, and fluorescence intensity was measured by a ViewLux plate reader (PerkinElmer, Shelton, CT).
Regarding `CN(CCOc1ccc(CC2SC(=O)NC2=O)cc1)c1ccccn1` (stereo not given), the Potency entry is “inactive”.

Regarding `Cc1cc(NS(=O)(=O)c2ccc(N)cc2)no1`, the “activity change, negative = cytotoxic” value was -0.0795%.

`CCCCC(CC)COC(C)=O` (stereo not given): the Potency entry is “inactive”.

For the compound `CC1=C(/C=C/C(C)=C/C=C/C(C)=C/CO)C(C)(C)CCC1`, the “activity change, negative = cytotoxic” value is -20.6%.

As to `COC(=O)Nc1nc2ccc(Sc3ccccc3)cc2[nH]1`, the Potency is 202 nM (active).

Turning to `C=CC(=O)OCCCCCCCC(C)C`, the Potency result was “inactive”.

In the case of `CC(C)n1c(/C=C/[C@@H](O)C[C@@H](O)CC(=O)O)c(-c2ccc(F)cc2)c2ccccc21`, the Potency result was “inactive”.

Regarding `O=S(=O)(Oc1ccc(Cl)cc1Cl)c1ccccc1`, the “activity change, negative = cytotoxic” value is -10.6%.

Take `COCC(=O)O`: the Potency entry was “inactive”.

For the compound `C=C(C)C(=O)OCC(CC)(COC(=O)C(=C)C)COC(=O)C(=C)C`, the Potency entry was “inactive”.

Regarding `OC[C@@H](O)[C@H](O)[C@H](O)[C@@H](O)CO`, the Potency result was “inactive”.

Turning to `Cc1cc(Cc2ccc(N)c(C)c2)ccc1N`, the “activity change, negative = cytotoxic” value was -1.46%.

Take `C=C(C#N)C(=O)OCC`: the “activity change, negative = cytotoxic” value was 7.03%.

Regarding `O=C(O)c1ccc([N+](=O)[O-])cc1`, the Potency entry is “inactive”.

`CC(=O)CCc1ccccc1`: the Potency entry is “inactive”.

As to `CCC(C)C=O` (stereo not given), the “activity change, negative = cytotoxic” value was 28.9%.

As to `CCCCCCCCCCCCOCC1CO1` (stereo not given), the Potency result was “inactive”.

In the case of `CN(C)c1ccc(C(=N)c2ccc(N(C)C)cc2)cc1`, the Potency is 53.8 µM (active) and 26.3 µM (active).

Take `CC(C)(N=C=O)c1cccc(C(C)(C)N=C=O)c1`: the “activity change, negative = cytotoxic” value was -1.59%.

For `O=S(=O)(O)c1cc(S(=O)(=O)O)c2c(N=Nc3ccccc3)c(O)ccc2c1`, the Potency was 27.4 µM (active) and 68.6 µM (active).

In the case of `NCCc1ccc(O)c(O)c1`, the Potency was 27400 nM (active).

Regarding `CS(=O)(=O)Nc1ccc([N+](=O)[O-])cc1Oc1ccccc1`, the Potency result is “inactive”.

For the compound `OC[C@@H](O)[C@@H](O)[C@H](O)[C@@H](O)CO`, the “activity change, negative = cytotoxic” value is 5.3% [at 95 µM].

Consider `O=C(c1ccc(O)cc1)c1ccc(O)cc1O`, for which the Potency entry is “inactive”.

With `CCc1ccc(O)cc1`, the “activity change, negative = cytotoxic” value was 19.6% [at 95 µM].

On to `O=[N+]([O-])C(CO)(CO)CO`, for which the Potency entry was “inactive”.

For the compound `CNC[C@H](O)[C@@H](O)[C@H](O)[C@H](O)CO`, the Potency entry is “inactive”.

Consider `NCCNCCNCCNCCN`, for which the Potency result was “inactive”.

For the compound `CCCCC/C=C\C/C=C\CCCCCCCC(=O)OC`, the “activity change, negative = cytotoxic” value is 11.3%.

Turning to `CCCCNC(N)=O`, the Potency result is “inactive”.

Regarding `CC1COc2ccccc2N1C(=O)C(Cl)Cl` (stereo not given), the Potency is 9.67 µM (active) and 19.3 µM (active).

As for `Cn1c([N+](=O)[O-])cnc1COC(N)=O`, the Potency result was “inactive”.

As to `COC(=O)c1ccccc1O`, the Potency entry was “inactive”.

For the compound `CC1(C)CC(N=C=O)CC(C)(CN=C=O)C1` (stereo not given), the Potency entry is “inactive”.

`S=c1nc[nH]c2nc[nH]c12`: the Potency entry is “inactive”.

Regarding `CC1=C(CC(=O)O)c2cc(F)ccc2/C1=C\c1ccc(S(C)=O)cc1` (stereo not given), the “activity change, negative = cytotoxic” value is -2.68%.

As to `CCCCCCCCC`, the “activity change, negative = cytotoxic” value is 3.03% [at 95 µM].

Regarding `CS(=O)(=O)c1ccc([C@@H](O)[C@@H](CO)NC(=O)C(Cl)Cl)cc1`, the Potency entry is “inactive”.

`Cc1ccc(C)c(C)c1`: the Potency result was “inactive”.

Turning to `O=C1N=C(O)CN1/N=C/c1ccc(-c2ccc([N+](=O)[O-])cc2)o1`, the Potency was 15 µM (active) and 30.6 µM (active).
